A short description of assay [1]: antimalarial activity against Dd2 strain (AID 2302;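 active = growth inhibition above 50% at the single 2 µM test dose, taken to imply half-maximal potency below 2 µM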;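 note: 0% = DMSO untreated growth and 100% = chloroquine plus artemisinin killed control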). Conditions: P. falciparum Dd2 in RBCs, LDH growth readout, 72 h; at 2 µM; active compounds read high.
Assay [2] is described as follows: human hepatoma cell viability loss – ATP luminescence, cytotoxicity control for P. falciparum antimalarial project, primary screen (AID 2303;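 active = inhibition above 50%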;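 note: 0% = DMSO wells and 100% = digitonin-killed cells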). As to conditions: HepG2 viability, 24-48 h, at 10 µM, active compounds read high.
For assay [3], the target named is L-lactate dehydrogenase (Plasmodium falciparum (isolate CDC / Honduras)) (UniProt Q27743). Kind of assay: PfLDH activity inhibition – cell lysate, 3D7 strain, counter-screen for P. falciparum growth inhibition project (AID 2304).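 Note: 0% = vehicle and 100% = reference inhibitor.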 Conditions: P. falciparum 3D7 crude extract, LDH APAD/NBT absorbance; at 2 µM; active compounds read high. On the technique in general: A counterscreen serves to expose hits that act by an unwanted route or on another target.
Sequence of L-lactate dehydrogenase (Plasmodium falciparum (isolate CDC / Honduras)) (Q27743 whole entry, looked up): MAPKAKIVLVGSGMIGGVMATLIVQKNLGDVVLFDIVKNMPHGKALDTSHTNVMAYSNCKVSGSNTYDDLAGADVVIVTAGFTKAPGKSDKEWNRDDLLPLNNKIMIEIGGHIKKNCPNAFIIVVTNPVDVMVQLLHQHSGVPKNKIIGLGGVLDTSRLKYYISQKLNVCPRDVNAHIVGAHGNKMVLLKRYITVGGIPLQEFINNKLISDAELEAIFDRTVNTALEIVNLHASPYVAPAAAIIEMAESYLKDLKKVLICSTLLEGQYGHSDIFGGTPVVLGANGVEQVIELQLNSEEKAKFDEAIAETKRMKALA

A short description of assay [4]: inhibition of 3D7 malaria parasite growth – strain 3D7 (AID 2306).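 Note: 0% = DMSO wells and 100% = chloroquine plus artemisinin control wells.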 As to conditions: P. falciparum 3D7 erythrocytic growth, LDH absorbance, 72 h; at 2 µM; active compounds read high.
For assay [5], the target named is Calcium-dependent protein kinase 1 (Plasmodium falciparum (isolate 3D7)) (UniProt P62344). Put plainly: PfCDPK1 kinase inhibitors, biochemical, TCAMS library (AID 1159585; cut-off not given, nearly all actives have IC50 up to about 0.98 µM;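 note: inhibitors leave more ATP so luminescence rises with inhibition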). Conditions: recombinant PfCDPK1, Kinase-Glo ATP depletion luminescence. On the technique in general: In Kinase-Glo more light means more ATP remaining.
Sequence of Calcium-dependent protein kinase 1 (Plasmodium falciparum (isolate 3D7)) (P62344 whole entry, looked up): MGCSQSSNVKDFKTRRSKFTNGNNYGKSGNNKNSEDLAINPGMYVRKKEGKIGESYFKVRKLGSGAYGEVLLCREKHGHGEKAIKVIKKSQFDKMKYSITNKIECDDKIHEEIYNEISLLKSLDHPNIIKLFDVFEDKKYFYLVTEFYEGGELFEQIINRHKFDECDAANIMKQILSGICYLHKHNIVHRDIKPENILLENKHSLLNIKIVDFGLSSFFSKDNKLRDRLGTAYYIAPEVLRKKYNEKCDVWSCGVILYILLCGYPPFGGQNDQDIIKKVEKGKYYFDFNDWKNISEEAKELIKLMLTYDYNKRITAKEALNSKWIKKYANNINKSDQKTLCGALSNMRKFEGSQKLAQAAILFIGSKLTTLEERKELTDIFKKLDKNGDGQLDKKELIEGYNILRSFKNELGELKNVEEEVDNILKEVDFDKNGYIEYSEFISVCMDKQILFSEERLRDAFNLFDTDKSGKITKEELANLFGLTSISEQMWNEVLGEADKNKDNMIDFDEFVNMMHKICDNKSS
In assay [6] the target is Plasmodium falciparum protein kinase 6 (PK6, PF3D7_1337100) (UniProt Q8IDW1). Put plainly: PfPK6 kinase inhibitors, biochemical, TCAMS library (AID 1159586). Conditions: recombinant PfPK6, Kinase-Glo ATP depletion luminescence.
Sequence of Plasmodium falciparum protein kinase 6 (PK6, PF3D7_1337100) (Q8IDW1 1-305): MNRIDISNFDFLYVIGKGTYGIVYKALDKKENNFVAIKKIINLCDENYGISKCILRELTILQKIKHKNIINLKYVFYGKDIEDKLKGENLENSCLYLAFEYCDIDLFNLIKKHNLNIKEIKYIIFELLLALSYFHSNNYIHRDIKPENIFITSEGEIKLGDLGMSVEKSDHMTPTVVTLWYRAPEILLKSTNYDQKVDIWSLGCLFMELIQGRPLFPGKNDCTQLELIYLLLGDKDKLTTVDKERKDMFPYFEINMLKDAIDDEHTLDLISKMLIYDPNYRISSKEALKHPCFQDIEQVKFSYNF
For assay [7], the target named is Protein kinase 7 (PK7), Plasmodium falciparum 3D7 (PF3D7_0213400) (UniProt Q7YTF7). Put plainly: inhibition of Plasmodium PK7 catalytic activity – biochemical, TCAMS antimalarial set, Kinase-Glo luminescence (AID 1159587). As to conditions: recombinant PfPK7, Kinase-Glo ATP depletion luminescence.
Sequence of Protein kinase 7 (PK7), Plasmodium falciparum 3D7 (PF3D7_0213400) (Q7YTF7 1-343): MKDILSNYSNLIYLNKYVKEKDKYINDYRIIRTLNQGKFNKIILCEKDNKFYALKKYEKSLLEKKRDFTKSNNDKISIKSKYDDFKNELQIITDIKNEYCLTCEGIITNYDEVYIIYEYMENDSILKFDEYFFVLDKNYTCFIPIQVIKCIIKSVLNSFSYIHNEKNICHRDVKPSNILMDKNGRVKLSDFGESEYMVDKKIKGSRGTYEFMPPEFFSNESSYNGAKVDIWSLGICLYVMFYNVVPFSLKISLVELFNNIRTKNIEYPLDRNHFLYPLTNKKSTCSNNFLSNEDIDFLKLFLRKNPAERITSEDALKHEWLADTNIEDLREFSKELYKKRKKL
Assay [8] has as its target Calcium-dependent protein kinase 4 (Plasmodium falciparum (isolate 3D7)) (UniProt Q8IBS5). Kind of assay: PfCDPK4 kinase inhibitors, biochemical, TCAMS library (AID 1159588; cut-off not given, nearly all actives have IC50 up to about 0.91 µM). As to conditions: recombinant PfCDPK4, Kinase-Glo ATP depletion luminescence.

Values without a mark were called inactive. For some of these results: Measured potencies and affinities stand elsewhere. Calls of active or inactive are those of the source. Unless noted, the rule behind the calls is not given here.

Sequence of Calcium-dependent protein kinase 4 (Plasmodium falciparum (isolate 3D7)) (Q8IBS5 whole entry, looked up): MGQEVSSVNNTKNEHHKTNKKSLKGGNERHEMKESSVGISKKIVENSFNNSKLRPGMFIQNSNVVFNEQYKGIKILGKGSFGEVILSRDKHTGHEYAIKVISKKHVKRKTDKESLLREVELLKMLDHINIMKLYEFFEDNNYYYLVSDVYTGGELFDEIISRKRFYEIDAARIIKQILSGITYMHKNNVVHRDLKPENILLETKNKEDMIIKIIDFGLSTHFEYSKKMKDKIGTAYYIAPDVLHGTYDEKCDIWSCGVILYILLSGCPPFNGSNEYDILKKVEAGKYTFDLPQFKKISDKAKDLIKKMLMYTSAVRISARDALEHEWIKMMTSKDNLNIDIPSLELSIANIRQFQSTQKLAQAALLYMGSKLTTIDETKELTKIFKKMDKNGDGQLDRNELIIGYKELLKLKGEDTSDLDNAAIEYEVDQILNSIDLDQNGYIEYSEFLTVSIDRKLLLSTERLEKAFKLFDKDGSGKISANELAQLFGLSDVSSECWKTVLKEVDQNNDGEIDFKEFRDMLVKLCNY

A word on the inhibition: it is the change of the read-out against control, counted positive when it falls. In the case of `Cc1cc(N[C@@H](Cc2ccccc2)C(=O)NCCOc2ccccc2)nc(NCc2ccccc2C)n1`, the growth inhibition in assay [1] was 80% (active); in assay [4], 100% (active). In addition, the inhibition in assay [2] was 32%; in assay [3] it was -3%. In addition, the outcome in assay [5], in assay [6], in assay [7] and in assay [8] was inactive.
With `CCC[C@@H]([C@@H](CC(C)C)C(=O)N[C@H](C(=O)Nc1nccs1)C(C)(C)SCCNC(=O)OCC)N(O)C=O`, the growth inhibition in assay [1] was 97% (active); in assay [4], 95% (active). Also, the figures for the inhibition in assay [2] and in assay [3] were -8% and -7%, respectively. In addition, the outcome in assay [5], in assay [6], in assay [7] and in assay [8] was inactive.
Turning to `CCC(C)c1ccc(O)c(NC(=O)c2cncc(Br)c2)c1` (stereo not given), the values for the growth inhibition in assay [1] and in assay [4] were 16% and 100% (active), respectively. Also, the inhibition in assay [2] is -13%; in assay [3], -4%. For the same molecule, the outcome in assay [5], in assay [6], in assay [7] and in assay [8] was inactive.
With `CCN(CC)CCNC(=O)c1ccc(NC(=O)c2ccc(-c3cc(NC(=O)CC4CCCC4)ccc3C)cc2)cc1`, the growth inhibition in assay [1] is 95% (active); in assay [4], 99% (active). For the same molecule, the figures for the inhibition in assay [2] and in assay [3] were 12% and -5%, respectively. In addition, the outcome in assay [5], in assay [6], in assay [7] and in assay [8] was inactive.
Consider `CC(C)NCc1cccc(-c2cccc(NC(=O)c3ccc(C#N)cc3)c2)c1`, for which the results for the growth inhibition in assay [1] and in assay [4] were 20% and 97% (active), respectively. For the same molecule, the inhibition in assay [2] was 18%; in assay [3], 0%. In addition, the result in assay [5], in assay [6], in assay [7] and in assay [8] was inactive.
As to `COc1cccc(-c2ccc3c(-c4cccc(NC(C)=O)c4)cnc(N)c3c2)c1`, the growth inhibition was 83% (active) in assay [1] and 99% (active) in assay [4]. The inhibition in assay [2] was 71% (active); in assay [3], -6%. Moreover, the result in assay [5], in assay [6], in assay [7] and in assay [8] was inactive.
For `COc1ccc2ncc(Cl)c(CCN3CCC(NCc4ccc5c(n4)NC(=O)CO5)CC3)c2c1`, the values for the growth inhibition in assay [1] and in assay [4] were 26% and 92% (active), respectively. Moreover, the inhibition in assay [2] was 25%; in assay [3] it was -1%. For the same molecule, the outcome in assay [5], in assay [6], in assay [7] and in assay [8] was inactive.
`Cc1cc(NC(=O)c2ccco2)ccc1OC1CCN(Cc2ccc(F)cc2)CC1`: the growth inhibition in assay [1] is 93% (active); in assay [4], 96% (active). Moreover, the figures for the inhibition in assay [2] and in assay [3] were 4% and -2%, respectively. Further, the outcome in assay [5], in assay [6], in assay [7] and in assay [8] was inactive.
With `Cc1cc(Nc2c(C(N)=O)cnc3cc(-c4ccoc4)ccc23)ccc1N1CCN(C)CC1`, the results for the growth inhibition in assay [1] and in assay [4] were 100% (active) and 101% (active), respectively. The inhibition in assay [2] was 7%; in assay [3], 1%. Also, the outcome in assay [5], in assay [6], in assay [7] and in assay [8] was inactive.
Regarding `O=C(C=Cc1ccc(Cl)c(Cl)c1)NCCCCCN1CCC(CCNC(=O)/C=C/c2ccccc2)CC1`, the growth inhibition is 1% in assay [1] and 97% (active) in assay [4]. Further, the results for the inhibition in assay [2] and in assay [3] were 25% and -7%, respectively. The outcome in assay [5], in assay [6], in assay [7] and in assay [8] was inactive.
`Fc1ccc2[nH]c(-c3ccccc3)nc2c1CN1CCC(N2CCCC2)CC1`: the growth inhibition is 30% in assay [1] and 100% (active) in assay [4]. In addition, the values for the inhibition in assay [2] and in assay [3] were 2% and -2%, respectively. Besides, the result in assay [5], in assay [6], in assay [7] and in assay [8] was inactive.
Consider `COc1ccc(N2CCN(CCCCNC(=O)c3ccc(NC(=O)c4ccc(C(F)(F)F)cc4)cc3)CC2)c(OC)c1`, for which the values for the growth inhibition in assay [1] and in assay [4] were 8% and 100% (active), respectively. Moreover, the results for the inhibition in assay [2] and in assay [3] were 4% and 6%, respectively. Also, the result in assay [5], in assay [6], in assay [7] and in assay [8] was inactive.
On to `Cc1cc(Nc2cccc(C(F)(F)F)c2)nc(NCc2ccccc2)n1`, for which the growth inhibition in assay [1] was 95% (active); in assay [4], 102% (active). For the same molecule, the inhibition in assay [2] is 17%; in assay [3], 0%. For the same molecule, the outcome in assay [5], in assay [6], in assay [7] and in assay [8] was inactive.
As to `CC1CCN(c2nc(C(=O)Nc3cccc4c3CCCC4)c(C(C)C)s2)CC1`, the growth inhibition in assay [1] was 49%; in assay [4], 96% (active). In addition, the inhibition in assay [2] was 14%; in assay [3], 3%. Moreover, the result in assay [5], in assay [6], in assay [7] and in assay [8] was inactive.
In the case of `Cc1cccc(Cl)c1S(=O)(=O)N1CCCCC(c2ccc(C(F)(F)F)cc2)=N1`, the growth inhibition in assay [1] and in assay [4] was 100% (active) in each case. Moreover, the inhibition in assay [2] was 5%; in assay [3], 1%. Besides, the result in assay [5], in assay [6], in assay [7] and in assay [8] was inactive.
For `CN1CCCC(CN2CCN(Cc3ccc(-c4ccc(-c5nc6ccccc6[nH]5)cc4)cc3)CC2)C1` (stereo not given), the growth inhibition in assay [1] was 100% (active); in assay [4] it was 101% (active). Besides, the inhibition was 69% (active) in assay [2] and 0% in assay [3]. The outcome in assay [5], in assay [6], in assay [7] and in assay [8] was inactive.
Take `Cc1cc2ccc(-c3cccc(CN)c3)cc2nc1N`: the growth inhibition is 1% in assay [1] and 100% (active) in assay [4]. Moreover, the values for the inhibition in assay [2] and in assay [3] were -4% and -6%, respectively. The result in assay [5], in assay [6], in assay [7] and in assay [8] was inactive.
With `Cc1[nH]c(C)c(-c2ccc(-c3ccccc3F)nc2)c(=O)c1Br`, the growth inhibition in assay [1] and in assay [4] was 97% (active) each time. For the same molecule, the inhibition is 2% in assay [2] and -3% in assay [3]. Further, the outcome in assay [5], in assay [6], in assay [7] and in assay [8] was inactive.
Consider `COc1ccc(-c2csc3nc(C)nc(Cl)c23)cc1OC`, for which the growth inhibition was 95% (active) in assay [1] and 97% (active) in assay [4]. In addition, the values for the inhibition in assay [2] and in assay [3] were -10% and -6%, respectively. For the same molecule, the outcome in assay [5], in assay [6], in assay [7] and in assay [8] was inactive.
Take `O=C(Nc1ccc2c(c1)OCO2)NC1CCN(c2ccnc(Nc3ccc(F)cc3)n2)C1` (stereo not given): the results for the growth inhibition in assay [1] and in assay [4] were 89% (active) and 100% (active), respectively. Besides, the inhibition is 5% in assay [2] and 3% in assay [3]. Besides, the result in assay [5], in assay [6], in assay [7] and in assay [8] was inactive.
